PubChem BioAssay (NCATS)
Inconclusive results are not listed. A number with no mark means an inactive call. Calls follow the shape of the dose curve; as a rule, active = well fitted cell-killing curve with a large enough effect; inconclusive = small, poorly fitted or top-dose-only effect; inactive = flat fitted curve, though single readings scatter.

Experiment: Cell Viability - LYMP1-002 - Assay at 40 hr (AID 994);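 also: 0% = DMSO only and full inhibition = 92 µM tetraoctylammonium bromide; nearly all actives have a fitted effect of over 60% in size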
Settings: LYMP1-002 lymphoblastoid cell viability; series mostly up to 92.2 µM; viability change, negative = cytotoxic: at the top concentration
From the text: NIH Chemical Genomics Center [NCGC]
NIH Molecular Libraries Screening Centers Network [MLSCN]
National Institutes of Environmental Health Sciences [NIEHS]
National Toxicology Program [NTP]
We have developed a 1536-well cell-based assay for quantitative high throughput screening (qHTS) against a number of cell lines to determine in vitro cytotoxicity of small molecules. This particular assay uses a human lymphoblastoid cell line (LYMP1-002) purchased from Coriell Institute for Medical Research.
NCGC Assay Protocol Summary:
The CellTiter-Glo luminescent cell viability assay (Promega) is a homogeneous method to measure the number of viable cells in culture. The end point readout of this assay is based on quantitation of intracellular ATP, an indicator of metabolic activity, using the luciferase reaction. Luciferase catalyzes the oxidation of beetle Luciferin to oxyluciferin and light in the presence of ATP. The luminescent signal is proportional to amount of ATP present.
Using the CellTiter-Glo luminescent cell viability assay, the amount of cellular ATP was measured in the lymphoblastoid cell line with complete culture medium following compound treatment for 40 hours. The assay was performed in opaque white Kalypsys 1536-well plates. In the screen, tetraoctylammonium bromide was used as positive control. Library compounds were measured for their ability to cause acute toxicity in the cell line, as reflected by a decrease in intracellular ATP levels, in a concentration-dependent manner. […] AC50 values were determined from concentration-response data modeled with the standard Hill equation.
qHTS protocol for CellTiter Glo lymphoblastoid cellular assay
[Step] [Parameter] [Value] [Description]
1. Reagent; 5 uL; 2500 lymphoblastoid cells/well
2. Time; 5 hr; 37 C incubation
4. Controls; 23 nL; Tetraoctylammonium bromide 6.4pM to 92 uM
5. Time; 40 hr; 37 C incubation
6. Reagent; 5 uL; CellTiter Glo reagent
7. Time; 30 min; Room Temperature
8. Detection; Luminescence; Viewlux plate reader
Keywords: cell viability, cytotoxicity, lymphoblastoid cell line, luminescence, NTPHTS, NTPHTS_NCGC, NIEHS, DSSTox, MLSMR, MLSCN, NIH Roadmap, qHTS, NCGC

SMILES | viability change, negative = cytotoxic [%]
Cc1c(N(C)C)c(=O)n(-c2ccccc2)n1C | 2.28
FC(F)(F)C(Cl)Br (configuration not stated) | 0.213
CC(=O)NS(=O)(=O)c1ccc(N)cc1 | -2.23
Nc1ccc(S(=O)(=O)c2ccc(N)cc2)cc1 | -3.77
CCCCCCCC(=O)OCC(COC(=O)CCCCCCC)OC(=O)CCCCCCC | -9.6
COc1ccc(O)cc1 | -6.1
O=C1C(c2[nH]c3ccccc3c2O)=Nc2ccccc21 | -13.7
CCCCOC(=O)c1ccc(N)cc1 | -16.4
CCCCCC(N)=O | -2.7
CC(=O)OCC(COC(C)=O)OC(C)=O | -0.646
CCCC(O)C(CC)CO (configuration not stated) | -0.119
CC(=O)Nc1cccc(O)c1 | 0.532
O=C1c2cccc(O)c2C(=O)c2c(O)cccc21 | -5.1
Cc1cc(C)nc(NS(=O)(=O)c2ccc(N)cc2)n1 | -6.14
CCN(CC)C(=O)c1cccc(C)c1 | -6.76
O=C(O)CCCCC1CCSS1 (configuration not stated) | 2.95
Cc1cc(=O)[nH]c(=S)[nH]1 | -7.36
CC1CC(OC(=O)c2ccccc2O)CC(C)(C)C1 (configuration not stated) | -11.8
C=CCNC(N)=S | -10.3
CC(=O)Nc1ccccc1 | -6.65
CC(=O)Nc1ccc(C(=O)O)cc1 | 1.16
O=C(c1ccccc1)C(O)c1ccccc1 (configuration not stated) | -3.07
